# Some compounds were tested as several samples or in several runs, with calls that do not always agree. Calls of active or inactive are those of the source. The calls were made as follows: active = hit-call score of the fitted dose curve at least 0.9, where 1 is the maximum; inactive = score below 0.9.
# Read-out: Vascular cell adhesion molecule 1 (VCAM1), VCAM1 (gene 7412)
# Experiment: BSK_MyoF_VCAM1: BioMAP Diversity Plus: MyoF Assay for Vascular cell adhesion molecule 1 (VCAM1) Biomarker Activity (AID 2284231)
# Details: primary human lung fibroblasts
# Method: BSK_MyoF is a cell-based, multiplexed-readout assay that uses lung fibroblasts, […], with measurements taken at 24 hours after chemical dosing in a microplate: 96-well plate.BSK_MyoF_VCAM1 is an assay component measured in the BSK_MyoF assay. It measures VCAM-1 antibody related to regulation of gene expression using ELISA technology.Data from the assay component BSK_MyoF_VCAM1 was analyzed at the endpoint, BSK_MyoF_VCAM1, in the positive analysis fitting direction relative to DMSO as the negative control and baseline of activity. Using a type of binding reporter, gain or loss-of-signal activity can be used to understand protein changes. To generalize the intended target to other relatable targets, this assay endpoint is annotated to the 'cell adhesion molecules' intended target family, where the subfamily is 'Immunoglobulin CAM'.
# The levels of cell surface (or secreted, indicated by the prefix "s") biomarker endpoints were measured by ELISA. Overt cytotoxicity to cells in confluent adherent cultures (all systems other than the BT system) was assessed by measuring total protein levels using sulforhodamine B (SRB) staining in parallel cultures at the time of biomarker measurements, indicated as SRB endpoints. For proliferation assays for adherent cell types, individual cell types are cultured at sub-confluence and relative cell numbers quantified by SRB staining at time points optimized for each system (48 h: 3C and CASM3C systems; 72 h: BT and HDF3CGF systems; 96 h: SAg system). SRB was performed by staining cells with 0.1% SRB after fixation with 10% TCA and reading wells at 560 nm.Viability and proliferation of PBMC (T cells) was quantified by Alamar Blue reduction for the SAg and BT systems. For PBMC viability (referred to as PBMC Cytotoxicity within the assay endpoint names), cells were plated (75,000/well in a 96-well plate) and then chemical samples added for 1 h before addition of activators, SEB and TSST-1 (20 ng/mL final concentration each). Cells were incubated for 90 h. Then, Alamar Blue (20 uL/well) (Invitrogen, Cat DAL1100) was added for 6 h, and the plates were read with a fluorescence microplate reader at 546/580 nm (excitation/emission). For PBMC proliferation, cells were plated and activated as above but incubated for only 16 h prior to addition of Alamar Blue. Plates were read after 6 h.
SMILES,AC50,outcome
C=CC(=O)OCC(CO)(COC(=O)C=C)COC(=O)C=C,0.964 µM (active),
CCCCCCCCCCCCS,23.1 µM (active),
CCOC(=O)CCCCCCCCC(=O)OCC,,inactive
CCCCCCCCCC(=O)OCC,,inactive
CCCCCCCC1CCCC1=O (stereo unspecified),,inactive
C=C(C)C(=O)OCCC(F)(F)C(F)(F)C(F)(F)C(F)(F)C(F)(F)C(F)(F)C(F)(F)C(F)(F)F,,inactive
CC(=O)OC(C)(C)C1CC=C(C)CC1 (stereo unspecified),,inactive
CC(=O)OCC=C(C)CCC=C(C)CCC=C(C)C,,inactive
OCCN1CCOCC1,,inactive
CCOC(=O)C=Cc1ccccc1,,inactive
OCC(F)(OC(F)(F)C(F)(OC(F)(F)C(F)(F)C(F)(F)F)C(F)(F)F)C(F)(F)F (stereo unspecified),6.21 µM (active),inactive
CC=CC(=O)C1=C(C)C=CCC1(C)C,,inactive
CC(C)Cc1ccc(C(C)C(=O)O)cc1 (stereo unspecified),,inactive
Nc1ccc(N)c([N+](=O)[O-])c1,,inactive
O=S1(=O)CC(Cl)(Cl)C(Cl)(Cl)C1,1.42 µM (active),
C=C(F)C(=O)OC(C(F)(F)F)C(F)(F)F,,inactive
c1ccc(Sc2ccccc2)cc1,34.1 µM (active),
O=C1OC2(c3ccc(O)cc3Oc3cc(O)ccc32)c2ccccc21,,inactive
CC1=CC(C)C(C=O)C(C)C1 (stereo unspecified) (tested in a mixture with another compound),,inactive
CC(=O)CCC=C(C)CCC=C(C)C,,inactive
CC(C)(C)c1cccc(O)c1,,inactive
O=C(O)C(F)(F)C(F)(F)C(F)(F)C(F)(F)C(F)(F)C(F)(F)C(F)(F)C(F)F,,inactive
CC1(C)[C@H](C=C(Cl)Cl)[C@H]1C(=O)OCc1cccc(Oc2ccccc2)c1,,inactive
O=C(O)C(F)(F)OC(F)(F)C(F)(F)OC(F)(F)C(F)(F)C(F)(F)C(F)(F)F,,inactive
CCC(=O)OCC=Cc1ccccc1,,inactive
NC(=O)c1c(Cl)cccc1Cl,,inactive
C=C1CC/C=C(\C)CC[C@@H]2[C@@H]1CC2(C)C,23.9 µM (active),
COc1ccccc1NC(=O)CC(C)=O,,inactive
c1ccc2c(c1)-c1ccc3ccc4cccc5cc-2c1c3c45,2.78 µM (active),
O=S(=O)(O)C(F)(F)C(F)(F)OC(F)(F)C(F)(F)F,,inactive
